Experimental data: PubChem BioAssay (EPA / NIEHS)
Calls of active or inactive are those of the source. How the source made its calls: active means hit-call score of the fitted dose curve at least 0.9, where 1 is the maximum; inactive means score below 0.9.

Columns and labels:
Conditions in all cases: mRNA level, 48 h; actives raise or lower the signal
[1] = read-out: Intercellular Adhesion Molecule 1 (ICAM1), ICAM1 (gene 3383); assay: LTEA_HepaRG_ICAM1: Life Technologies and Expression Analysis (LTEA) Assay for Intercellular Adhesion Molecule 1 (ICAM1) using HepaRG (AID 2283507)
In short: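 ICAM1 transcript levels measured by qRT-PCR, normalized to three housekeeping genes (ACTB, GAPDH, POLR2A), after 48 h chemical exposure of HepaRG cells. Duplicate eight-point half-log series from 100 uM in 0.5% DMSO; gain or loss fitted against vehicle.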

[2] = read-out: Insulin-like growth factor-binding protein 1 (IGFBP1), IGFBP1 (gene 3484); assay: LTEA_HepaRG_IGFBP1: Life Technologies and Expression Analysis (LTEA) Assay for Insulin-like growth factor-binding protein 1 (IGFBP1) using HepaRG (AID 2283508)
In short: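 Read-out is qRT-PCR transcript level normalized to three housekeeping genes, fitted in both directions against 0.5% DMSO. Differentiated HepaRG cells received eight half-log concentrations (top 100 uM) in duplicate for 48 h in serum-free induction medium.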

[3] = read-out: Interleukin 6 (IL6), IL6 (gene 3569); assay: LTEA_HepaRG_IL6: Life Technologies and Expression Analysis (LTEA) Assay for Interleukin 6 (IL6) using HepaRG (AID 2283509)
In short: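 HepaRG, ~100,000 cells/well, 48 h pre-culture; serum-free induction medium; cmpd 8-pt half-log from 100 uM, 0.5% DMSO, duplicate, 48 h. Lysis in RLT, TaqMan qRT-PCR; gain or loss vs DMSO.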

[4] = read-out: Interleukin 6 Receptor (IL6R), IL6R (gene 3570); assay: LTEA_HepaRG_IL6R: Life Technologies and Expression Analysis (LTEA) Assay for Interleukin 6 Receptor (IL6R) using HepaRG (AID 2283510)
In short: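 Differentiated HepaRG cells, plated 48 h, then exposed in duplicate for 48 h in serum-free induction medium to 8 half-log concentrations (top 100 uM, 0.5% DMSO). IL6R mRNA measured by TaqMan qRT-PCR, normalized to ACTB/GAPDH/POLR2A; bidirectional fit vs DMSO.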

[5] = read-out: Potassium channel subfamily K member 1 (KCNK1), KCNK1 (gene 3775); assay: LTEA_HepaRG_KCNK1: Life Technologies and Expression Analysis (LTEA) Assay for Potassium channel subfamily K member 1 (KCNK1) using HepaRG (AID 2283511)
In short: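 Gain or loss of KCNK1 mRNA is the read-out, quantified by qRT-PCR against three housekeeping genes after 48 h chemical treatment of human HepaRG liver cells. Concentrations ran from 100 uM downward in half-log steps, vehicle 0.5% DMSO.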

[6] = read-out: Keratin 19 (KRT19), KRT19 (gene 3880); assay: LTEA_HepaRG_KRT19: Life Technologies and Expression Analysis (LTEA) Assay for Keratin 19 (KRT19) using HepaRG (AID 2283512)
In short: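 KRT19 transcript measured by TaqMan qRT-PCR, referenced to three housekeeping genes, after HepaRG cells received test chemicals for 48 h. Eight half-log concentrations, top 100 uM, 0.5% DMSO vehicle; increases and decreases both fitted.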

[7] = read-out: JUN Transcription Factor, JUN (gene 3725); assay: LTEA_HepaRG_JUN: Life Technologies and Expression Analysis (LTEA) Assay for JUN Transcription Factor using HepaRG (AID 2283513)
In short: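 HepaRG cells, 48 h post-plating, exposed 48 h in serum-free induction medium to 8-point half-log series (top 100 uM, 0.5% DMSO), duplicate; mRNA by qRT-PCR (TaqMan, Fluidigm), normalized to ACTB/GAPDH/POLR2A; bidirectional fit vs DMSO.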

[8] = read-out: Lipase C (LIPC), LIPC (gene 3990); assay: LTEA_HepaRG_LIPC: Life Technologies and Expression Analysis (LTEA) Assay for Lipase C (LIPC) using HepaRG (AID 2283514)
In short: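 Read-out is LIPC transcript level by TaqMan qRT-PCR, normalized to three housekeeping genes, after 48 h chemical treatment of human HepaRG liver cells. Curves span eight concentrations topping at 100 uM; activity in either direction scored relative to 0.5% DMSO.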

[9] = read-out: Lipoprotein lipase (LPL), LPL (gene 4023); assay: LTEA_HepaRG_LPL: Life Technologies and Expression Analysis (LTEA) Assay for Lipoprotein lipase (LPL) using HepaRG (AID 2283515)
In short: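 Read-out is LPL transcript level by qRT-PCR, normalized to three housekeeping genes and fitted bidirectionally against the DMSO control. Human HepaRG cells received chemicals for 48 h at up to 100 uM.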

[10] = read-out: MicroRNA 122 (MIR122), gene 406906; assay: LTEA_HepaRG_MIR122: Life Technologies and Expression Analysis (LTEA) Assay for MicroRNA 122 (MIR122) using HepaRG (AID 2283516); further: the transcript read is the microRNA miR-122
In short: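 Differentiated human HepaRG cells in serum-free induction medium exposed 48 h to 8 half-log concentrations from 100 uM in 0.5% DMSO, duplicate. MIR122 quantified by Fluidigm TaqMan qRT-PCR, normalised to ACTB, GAPDH, POLR2A; fold change fitted bidirectionally versus DMSO.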

[11] = read-out: matrix metalloproteinase-10 (MMP10), MMP10 (gene 4319); assay: LTEA_HepaRG_MMP10: Life Technologies and Expression Analysis (LTEA) Assay for matrix metalloproteinase-10 (MMP10) using HepaRG (AID 2283517)
In short: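 Gain or loss of MMP10 mRNA is fitted relative to the 0.5% DMSO vehicle. The human hepatic line HepaRG receives a 48-hour serum-free exposure, in duplicate, with a maximum concentration of 100 uM.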

MYC, MYC (gene 4609) = assay: LTEA_HepaRG_MYC: Life Technologies and Expression Analysis (LTEA) Assay for MYC using HepaRG (AID 2283518)
In short: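 MYC transcript changes, up or down relative to 0.5% DMSO, from TaqMan qRT-PCR normalized to three housekeeping genes. Human HepaRG cultures received chemicals for 48 h at eight half-log concentrations up to 100 uM, in duplicate.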

[12] = read-out: matrix metalloproteinase-3 (MMP3), MMP3 (gene 4314); assay: LTEA_HepaRG_MMP3: Life Technologies and Expression Analysis (LTEA) Assay for matrix metalloproteinase-3 (MMP3) using HepaRG (AID 2283519)
In short: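 HepaRG, human; 48 h dosing, 8 conc. (max 100 uM, half-log), duplicate, 0.5% DMSO. Readout: MMP3 transcript by Fluidigm TaqMan qRT-PCR, ACTB/GAPDH/POLR2A-normalised. Gain or loss fitted vs DMSO.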

[13] = read-out: Paternally Expressed 10 (PEG10), PEG10 (gene 23089); assay: LTEA_HepaRG_PEG10: Life Technologies and Expression Analysis (LTEA) Assay for Paternally Expressed 10 (PEG10) using HepaRG (AID 2283520)
In short: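 Differentiated HepaRG cells exposed 48 h in serum-free induction medium to eight half-log concentrations topping at 100 uM, 0.5% DMSO, in duplicate. PEG10 mRNA quantified by TaqMan qRT-PCR, normalized to ACTB, GAPDH and POLR2A; bidirectional fit versus DMSO.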

[14] = read-out: Nuclear factor NF-kappa-B p105 subunit (Homo sapiens) (UniProt P19838); assay: LTEA_HepaRG_NFKB1: Life Technologies and Expression Analysis (LTEA) Assay for Nuclear Factor Kappa B Subunit 1 (NFKB1) using HepaRG (AID 2283521)
In short: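 HepaRG, 48 h exposure; 8-pt half-log series from 100 uM in 0.5% DMSO; duplicates. Readout: NFKB1 mRNA by qRT-PCR (Fluidigm arrays), housekeeping-normalized. Gain/loss fit vs DMSO baseline.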

[15] = read-out: Protein phosphatase 2A (PPP2R4), PTPA (gene 5524); assay: LTEA_HepaRG_PPP2R4: Life Technologies and Expression Analysis (LTEA) Assay for Protein phosphatase 2A (PPP2R4) using HepaRG (AID 2283522)
In short: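 Differentiated human HepaRG cells in serum-free induction medium were exposed 48 h to 8 concentrations (top 100 µM, half-log steps, duplicate) in 0.5% DMSO. PPP2R4 mRNA was measured by TaqMan qRT-PCR, normalised to ACTB, GAPDH and POLR2A, and fitted bidirectionally versus DMSO.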

[16] = read-out: Phosphatase and tensin (PTEN), PTEN (gene 5728); assay: LTEA_HepaRG_PTEN: Life Technologies and Expression Analysis (LTEA) Assay for Phosphatase and tensin (PTEN) using HepaRG (AID 2283523)
In short: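 Read-out is PTEN transcript level by multiplexed TaqMan qRT-PCR after 48 h chemical treatment of human HepaRG cultures in serum-free induction medium. Concentrations spanned 100 uM downward in half-log steps, 0.5% DMSO throughout; activity fitted in both directions against vehicle.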

[17] = read-out: solute carrier (SLC22A1), SLC22A1 (gene 6580); assay: LTEA_HepaRG_SLC22A1: Life Technologies and Expression Analysis (LTEA) Assay for solute carrier (SLC22A1) using HepaRG (AID 2283524)
In short: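 HepaRG (human liver line), 48 h dosing in serum-free induction medium; 8 conc., half-log down from 100 uM, 0.5% DMSO vehicle, duplicates. Endpoint: SLC22A1 mRNA, qRT-PCR, housekeeping-normalized; gain/loss fit vs DMSO.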

[18] = read-out: Pyruvate Dehydrogenase Kinase 4 (PDK4), PDK4 (gene 5166); assay: LTEA_HepaRG_PDK4: Life Technologies and Expression Analysis (LTEA) Assay for Pyruvate Dehydrogenase Kinase 4 (PDK4) using HepaRG (AID 2283525)
In short: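 In this multiplexed human HepaRG expression assay, cells are treated 48 h with test chemicals across an eight-point range starting at 100 uM. PDK4 mRNA changes, normalized to ACTB/GAPDH/POLR2A, are fitted in both directions relative to vehicle.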

[19] = read-out: NAD(P)H dehydrogenase [quinone] 1 (NQO1), NQO1 (gene 1728); assay: LTEA_HepaRG_NQO1: Life Technologies and Expression Analysis (LTEA) Assay for NAD(P)H dehydrogenase [quinone] 1 (NQO1) using HepaRG (AID 2283526)
In short: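 Differentiated human HepaRG cells in serum-free induction medium, dosed in duplicate for 48 h at 8 half-log concentrations up to 100 uM in 0.5% DMSO. NQO1 mRNA by qRT-PCR normalized to ACTB, GAPDH, POLR2A; bidirectional fit versus DMSO baseline.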

Measured: AC50

Sequence of Nuclear factor NF-kappa-B p105 subunit (Homo sapiens) (P19838 whole entry, looked up): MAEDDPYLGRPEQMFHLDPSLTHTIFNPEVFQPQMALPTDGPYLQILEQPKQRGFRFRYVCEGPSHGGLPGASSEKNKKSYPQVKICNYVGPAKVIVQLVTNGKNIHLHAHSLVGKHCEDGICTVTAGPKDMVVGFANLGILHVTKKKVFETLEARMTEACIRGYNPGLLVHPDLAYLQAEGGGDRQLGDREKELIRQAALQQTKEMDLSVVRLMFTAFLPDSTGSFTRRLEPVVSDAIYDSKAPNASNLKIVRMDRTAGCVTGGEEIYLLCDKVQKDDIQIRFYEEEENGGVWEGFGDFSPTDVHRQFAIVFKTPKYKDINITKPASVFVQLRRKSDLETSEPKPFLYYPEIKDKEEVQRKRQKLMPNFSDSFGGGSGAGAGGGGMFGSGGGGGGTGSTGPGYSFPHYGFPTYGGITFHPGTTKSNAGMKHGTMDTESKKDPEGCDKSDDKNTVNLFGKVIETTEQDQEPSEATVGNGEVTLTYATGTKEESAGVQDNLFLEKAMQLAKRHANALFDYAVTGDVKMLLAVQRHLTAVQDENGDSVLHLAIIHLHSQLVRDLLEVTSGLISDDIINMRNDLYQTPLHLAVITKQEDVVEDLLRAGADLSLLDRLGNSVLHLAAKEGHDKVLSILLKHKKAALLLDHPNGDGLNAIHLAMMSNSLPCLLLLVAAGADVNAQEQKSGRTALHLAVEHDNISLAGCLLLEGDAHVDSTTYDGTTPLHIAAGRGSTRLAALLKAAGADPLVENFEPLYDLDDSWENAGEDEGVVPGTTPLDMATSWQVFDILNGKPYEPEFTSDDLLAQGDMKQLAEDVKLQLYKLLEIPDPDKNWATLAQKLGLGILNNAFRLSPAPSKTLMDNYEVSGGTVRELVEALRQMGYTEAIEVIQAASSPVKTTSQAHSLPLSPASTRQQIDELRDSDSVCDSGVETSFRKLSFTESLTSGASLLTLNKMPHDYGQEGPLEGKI

CCN(Cc1c(F)cccc1Cl)c1c([N+](=O)[O-])cc(C(F)(F)F)cc1[N+](=O)[O-]
inactive: [1] | [3] | [4] | [5] | [7] | [9] | [10] | [11] | [12] | [14] | [15] | [16] | [18] | [19]
active: [2] 28.8 µM | [6] 18.1 µM | [8] 50 µM | MYC, MYC (gene 4609) 50 µM | [13] 15.2 µM | [17] 29.6 µM

CCCCOC(=O)C(C)Oc1ccc(Oc2ccc(C(F)(F)F)cn2)cc1 (stereo unspecified)
inactive: [1] | [2] | [3] | [4] | [5] | [6] | [7] | [8] | [9] | [10] | [11] | MYC, MYC (gene 4609) | [12] | [13] | [14] | [15] | [16] | [17] | [19]

CCOC(=O)c1ccc(O)cc1
inactive: [1] | [2] | [3] | [4] | [5] | [6] | [7] | [8] | [9] | [10] | [11] | MYC, MYC (gene 4609) | [12] | [13] | [15] | [16] | [17] | [18] | [19]

O=C(O)C1(C(=O)Nc2ccc(Cl)cc2Cl)CC1
inactive: [1] | [2] | [3] | [4] | [5] | [6] | [7] | [9] | [11] | MYC, MYC (gene 4609) | [16] | [19]
active: [8] 76.2 µM | [10] 50 µM | [12] 50 µM | [13] 39.8 µM | [14] 22.9 µM | [15] 61.9 µM | [17] 74.3 µM

CCCCC(CC)CN1C(=O)C2C3C=CC(C3)C2C1=O (stereo unspecified)
active: [2] 82.9 µM | [3] 74.9 µM | [8] 88.2 µM | [9] 58.4 µM | [13] 1.98 µM | [15] 50 µM | [17] 78.3 µM
inactive: [1] | [4] | [5] | [6] | [7] | [10] | [11] | MYC, MYC (gene 4609) | [12] | [14] | [16] | [19]

O=C(c1ccc(O)cc1O)c1ccc(O)cc1O
inactive: [1] | [2] | [3] | [4] | [5] | [6] | [7] | [8] | [9] | [10] | [11] | MYC, MYC (gene 4609) | [12] | [13] | [14] | [15] | [16] | [17] | [18] | [19]
